Test results as given in PubChem BioAssay (Tox21).
“And” between values parts separate entries of the source, which are not always exact repeats. Equal entries are not always repeated. Results filed as inconclusive are left out. Where a call stands in place of a potency, no number is given. Some compounds were tested as several samples or in several runs, with calls that do not always agree. The source made the active and inactive calls. Unless noted, the call rests on the fitted dose curve; in most records, active means well fitted curve in the direction sought with a large enough effect in the repeat runs; inconclusive means weak or mixed curves; inactive means no such curve, though single readings can be large; an effect the other way counts as inactive or inconclusive.

Columns and labels:
[1] = qHTS assay to identify small molecule agonists of the estrogen receptor alpha (ER-alpha) signaling pathway in the presence of an antagonist - cell viability counter screen (AID 1259386);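 further: cells exposed to compounds for 22 h at 37 °C before the viability read; nearly all actives have a fitted effect of over 30% in size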; further: potency means the concentration at half of the fitted maximal effect
Summary of the method: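 VM7Luc4E2 cells (endogenous full-length ER-alpha, 4×ERE-luciferase) were held 5 days in phenol red-free medium with 10% charcoal-stripped FBS, plated, then given 10.0nM ICI-182,780 and compounds at 15 concentrations for 22hr at 37C; viability read by CellTiter-Fluor fluorescence.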

[2] = biological target: Progesterone receptor (Homo sapiens) (UniProt P06401); test: qHTS assay to identify small molecule antagonists of the progesterone receptor (PR) signaling pathway (AID 1346795; active means well fitted inhibition curve with a large enough effect in the signal ratio in the repeat runs, not every such curve was filed as active; the % refers to the signal ratio; further: potency means the concentration at half of the fitted maximal effect)
Sequence of Progesterone receptor (Homo sapiens) (P06401 whole entry, looked up): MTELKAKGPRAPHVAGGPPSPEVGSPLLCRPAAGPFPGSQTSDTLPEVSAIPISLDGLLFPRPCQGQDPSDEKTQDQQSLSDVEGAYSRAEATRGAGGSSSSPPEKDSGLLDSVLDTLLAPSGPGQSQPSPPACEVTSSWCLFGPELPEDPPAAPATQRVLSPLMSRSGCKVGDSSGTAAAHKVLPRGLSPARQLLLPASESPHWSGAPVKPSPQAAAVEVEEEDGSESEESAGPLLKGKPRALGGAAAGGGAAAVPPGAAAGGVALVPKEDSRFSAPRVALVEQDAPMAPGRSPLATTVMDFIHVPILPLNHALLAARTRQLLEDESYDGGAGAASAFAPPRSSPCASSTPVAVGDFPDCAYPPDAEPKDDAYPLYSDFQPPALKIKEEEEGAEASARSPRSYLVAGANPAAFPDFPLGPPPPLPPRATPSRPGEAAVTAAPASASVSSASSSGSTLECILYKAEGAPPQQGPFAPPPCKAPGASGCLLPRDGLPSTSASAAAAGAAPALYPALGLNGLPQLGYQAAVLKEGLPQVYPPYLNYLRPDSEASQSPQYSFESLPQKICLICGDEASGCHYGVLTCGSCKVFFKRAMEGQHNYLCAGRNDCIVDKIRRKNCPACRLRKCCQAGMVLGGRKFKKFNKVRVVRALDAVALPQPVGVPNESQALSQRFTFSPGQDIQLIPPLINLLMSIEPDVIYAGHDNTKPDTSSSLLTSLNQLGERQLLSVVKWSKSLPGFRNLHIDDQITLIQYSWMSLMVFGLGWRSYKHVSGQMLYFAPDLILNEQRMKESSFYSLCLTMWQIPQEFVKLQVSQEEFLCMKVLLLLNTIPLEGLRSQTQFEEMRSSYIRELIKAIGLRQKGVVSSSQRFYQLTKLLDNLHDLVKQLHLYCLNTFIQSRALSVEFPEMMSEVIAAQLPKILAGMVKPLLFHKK
Summary of the method: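 After 6 hr plating at 37C in 2% stripped-serum medium, PR-UAS-bla HEK293T cells got compounds, then 1 nM R5020. Sixteen hours later, LiveBLAzer substrate was applied for 2 hr at room temperature and fluorescence was recorded.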

[3] = qHTS assay to identify small molecule antagonists of the progesterone receptor (PR) signaling pathway - cell viability counter screen (AID 1346798); further: nearly all actives have a fitted effect of over 50% in size; further: potency means the concentration at half of the fitted maximal effect
Summary of the method: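 Viability was determined by ATP-based luminescence (CellTiter-Glo) in PR-UAS-bla HEK293T cells cultured in 2% charcoal-stripped serum and incubated 16 hr with compounds under R5020 stimulation.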

[4] = qHTS assay to identify small molecule agonists of the progesterone receptor (PR) signaling pathway - cell viability counter screen (AID 1346799; calls by dose curve; further: nearly all actives have a fitted effect of over 45% in size; further: potency means the concentration at half of the fitted maximal effect)
Summary of the method: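 Viability was scored by ATP luminescence (CellTiter-Glo, 30 min, room temperature) in the same wells used for the reporter readout, after 16 hr compound exposure of PR-UAS-bla HEK293T cells.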

[5] = qHTS assay to identify small molecule antagonists of the TGF-beta/Smad signaling pathway - cell viability counter screen (AID 1346824); further: nearly all actives have a fitted effect of over 50% in size; further: potency means the concentration at half of the fitted maximal effect
Summary of the method: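 Cytotoxicity counter-screen run in the same wells as the beta-lactamase Smad reporter read: CellTiter-Glo luminescence after 30 min at room temperature. HEK 293T SBE-bla cells had 5 hr compound exposure at 37 C with TGF-beta1 (0.25 ng/mL stock).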

[6] = qHTS assay to identify small molecule agonists of the TGF-beta/Smad signaling pathway - cell viability counter screen (AID 1346829); further: nearly all actives have a fitted effect of over 45% in size; further: potency means the concentration at half of the fitted maximal effect
Summary of the method: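 Here the cytotoxicity of library compounds is measured in SBE-bla HEK 293T cells treated for 5 hr, using CellTiter-Glo added to wells already read for the beta-lactamase reporter.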

[7] = biological target: Thyrotropin-releasing hormone receptor (Homo sapiens) (UniProt P34981); test: qHTS assay to identify small molecule antagonists of the thyrotropin-releasing hormone receptor (TRHR) signaling pathway (AID 1346877; active means well fitted inhibition curve with a large enough effect in the repeat runs, not every such curve was filed as active; further: potency means the concentration at half of the fitted maximal effect)
Sequence of Thyrotropin-releasing hormone receptor (Homo sapiens) (P34981 whole entry, looked up): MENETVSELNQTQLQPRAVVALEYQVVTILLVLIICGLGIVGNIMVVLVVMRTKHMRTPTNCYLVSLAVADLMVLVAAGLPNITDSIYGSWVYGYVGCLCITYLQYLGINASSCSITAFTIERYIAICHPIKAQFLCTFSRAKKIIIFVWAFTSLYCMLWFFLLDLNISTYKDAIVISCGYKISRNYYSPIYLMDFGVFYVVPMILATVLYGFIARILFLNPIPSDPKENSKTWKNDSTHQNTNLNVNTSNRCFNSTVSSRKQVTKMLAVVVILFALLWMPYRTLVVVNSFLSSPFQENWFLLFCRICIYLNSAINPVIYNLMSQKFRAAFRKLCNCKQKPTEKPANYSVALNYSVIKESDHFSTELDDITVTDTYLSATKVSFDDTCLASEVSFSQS
Summary of the method: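 TRHR-expressing HEK293 cells were seeded, cultured 18 h at 37 °C, then loaded with calcium dye for 2 h. Compounds were pre-incubated 5 min at room temperature before 1 nM TRH (final) was added, and kinetic fluorescence was recorded for 3 min.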

[8] = biological target: Thyrotropin-releasing hormone receptor (Homo sapiens) (UniProt P34981); test: qHTS assay to identify small molecule agonists of the thyrotropin-releasing hormone receptor (TRHR) signaling pathway (AID 1346891; calls by dose curve; further: potency means the concentration at half of the fitted maximal effect; on activation: series mostly up to about 58 µM)
Summary of the method: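 Kinetic fluorescence (3 min, 1 s intervals) reported intracellular calcium after compound transfer onto TRHR-Hek293 cells pre-loaded with dye for 2 h at 37 °C.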

[9] = Human pregnane X receptor (PXR) small molecule agonists, qHTS cell viability counter screen (AID 1346977); further: nearly all actives have a fitted effect of over 50% in size; further: potency means the concentration at half of the fitted maximal effect
Summary of the method: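 HepG2 cells stably carrying the PXR-Luc reporter are cultured with 5% charcoal-stripped FBS and treated with compounds for 24hr. CellTiter-Fluor is added at 23hr and fluorescence is read after 1hr.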

[10] = Caspase-3/7 induction in HepG2 cells by small molecules, qHTS assay (AID 1346978); further: nearly all actives have a fitted effect of over 15% in size; further: potency means the concentration at half of the fitted maximal effect
Summary of the method: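 Caspase-3/7 induction was measured by Caspase-Glo 3/7 luminescence (30 min, room temperature) after a 17 hr compound exposure of wild-type HepG2 cells seeded at 2,000 per well and pre-incubated 5 hr.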

[11] = Caspase-3/7 induction in CHO-K1 cells by small molecules, qHTS cell viability counter screen (AID 1346979); further: nearly all actives have a fitted effect of over 35% in size; further: potency means the concentration at half of the fitted maximal effect
Summary of the method: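 Seeding: 1,500 CHO-K1 cells/well. Rest: 5hr, 37C. Treatment: compounds in DMSO, 16hr. Read: CellTiter-Fluor, 1hr, fluorescence.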

[12] = Caspase-3/7 induction in CHO-K1 cells by small molecules, qHTS assay (AID 1346980); further: nearly all actives have a fitted effect of over 15% in size; further: potency means the concentration at half of the fitted maximal effect
Summary of the method: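 Luminescent Caspase-Glo 3/7 read (30min, room temperature) quantified apoptosis induction. Cells were wild-type CHO-K1, treated with compound for 17hr at 37 C and 5% CO2.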

[13] = Caspase-3/7 induction in HepG2 cells by small molecules, qHTS cell viability counter screen (AID 1346981); further: nearly all actives have a fitted effect of over 30% in size; further: potency means the concentration at half of the fitted maximal effect
Summary of the method: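 Wild-type HepG2 cells (2,000/well) were allowed to settle for 5 hr at 37 C, 5% CO2, then dosed with compounds in DMSO by pin transfer. After 16 hr at 37 C, CellTiter-Fluor was added and fluorescence read 1 hr later.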

[14] = biological target: Nuclear receptor subfamily 1 group I member 2 (Homo sapiens) (UniProt O75469); test: Human pregnane X receptor (PXR) small molecule agonists, qHTS assay (AID 1346982); further: nearly all actives have a fitted effect of over 35% in size; further: potency means the concentration at half of the fitted maximal effect
Sequence of Nuclear receptor subfamily 1 group I member 2 (Homo sapiens) (O75469 whole entry, looked up): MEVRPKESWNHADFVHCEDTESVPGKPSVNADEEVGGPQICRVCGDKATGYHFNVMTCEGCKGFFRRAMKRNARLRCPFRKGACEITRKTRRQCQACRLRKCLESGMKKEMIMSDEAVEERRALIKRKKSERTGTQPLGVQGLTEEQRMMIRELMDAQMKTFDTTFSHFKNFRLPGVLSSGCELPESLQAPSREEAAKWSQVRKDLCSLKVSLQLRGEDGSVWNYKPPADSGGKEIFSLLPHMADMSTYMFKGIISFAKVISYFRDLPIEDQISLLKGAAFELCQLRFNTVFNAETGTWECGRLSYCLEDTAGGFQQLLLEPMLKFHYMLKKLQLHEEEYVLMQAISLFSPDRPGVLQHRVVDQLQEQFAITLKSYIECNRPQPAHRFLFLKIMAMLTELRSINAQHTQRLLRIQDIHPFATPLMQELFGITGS
Summary of the method: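 PXR-Luc HepG2 cells (CYP3A4 promoter-driven luciferase) were seeded in medium with 5% charcoal-stripped FBS, left 5 hr at 37 C, then exposed to compounds in DMSO for 24 hr. Luminescence was read after ONE-Glo addition.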

[15] = biological target: Acetylcholinesterase (Homo sapiens) (UniProt P22303); test: Acetylcholinesterase (AChE) small molecule antagonists: colormetric cell-based qHTS assay (AID 1347395; calls by dose curve; further: nearly all actives have a fitted effect of over 30% in size)
Sequence of Acetylcholinesterase (Homo sapiens) (P22303 whole entry, looked up): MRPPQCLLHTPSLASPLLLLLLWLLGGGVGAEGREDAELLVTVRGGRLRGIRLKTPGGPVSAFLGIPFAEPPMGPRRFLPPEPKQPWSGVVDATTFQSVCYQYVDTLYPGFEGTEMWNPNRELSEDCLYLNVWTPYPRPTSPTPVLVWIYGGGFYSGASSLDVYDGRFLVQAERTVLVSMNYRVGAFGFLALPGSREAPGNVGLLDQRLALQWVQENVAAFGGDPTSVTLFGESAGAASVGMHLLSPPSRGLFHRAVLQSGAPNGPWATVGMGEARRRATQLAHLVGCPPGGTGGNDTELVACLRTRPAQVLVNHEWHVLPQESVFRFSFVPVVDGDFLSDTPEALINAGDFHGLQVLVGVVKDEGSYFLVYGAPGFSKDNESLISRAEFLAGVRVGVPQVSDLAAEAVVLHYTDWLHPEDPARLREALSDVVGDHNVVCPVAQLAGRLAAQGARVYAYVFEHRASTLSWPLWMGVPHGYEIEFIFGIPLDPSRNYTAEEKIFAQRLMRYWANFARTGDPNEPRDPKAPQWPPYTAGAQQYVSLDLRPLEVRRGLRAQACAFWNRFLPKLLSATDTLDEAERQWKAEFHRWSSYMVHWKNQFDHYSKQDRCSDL
Summary of the method: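 Quantitative HTS in attached SH-SY5Y cells: 30 min compound exposure, then 90 min with acetylthiocholine and DTNB at 37 C; colour from thiocholine reports AChE activity.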

[16] = qHTS assay to identify small molecule agonists of the TGF-beta/Smad signaling pathway (AID 1346859; active means well fitted activation curve with a large enough effect in the signal ratio in the repeat runs, not every such curve was filed as active; the % refers to the signal ratio; further: series mostly up to about 77 µM)
Summary of the method: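 Dual-wavelength fluorescence (460/530 nm emission) quantified beta-lactamase expression under the Smad binding element in HEK 293T cells following 5 hr compound treatment at 37 C.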

| Structure (SMILES) | Potency [1] | Potency [2] | Potency [3] | Potency [4] | Potency [5] | Potency [6] | Potency [7] | Potency [8] | Potency [9] | Potency [10] | Potency [11] | Potency [12] | Potency [13] | Potency [14] | activity, negative = inhibition [15] | outcome [16] | Potency [15] |
| --- | --- | --- | --- | --- | --- | --- | --- | --- | --- | --- | --- | --- | --- | --- | --- | --- | --- |
| CCC[CH2][Sn]([CH2]CCC)([CH2]CCC)[O][Sn]([CH2]CCC)([CH2]CCC)[CH2]CCC | 475 nM (active) | 752 nM (active) | 1680 nM (active) | 1890 nM (active) | 1510 nM (active) | 1510 nM (active) | 1050 nM (active) | 1350 nM (active) | 533 nM (active) | 2380 nM (active) | 336 nM (active) | 671 nM (active) | 1340 nM (active) | 238 nM (active) | -0.727% [at 10.5 µM] (inactive) |  |  |
| CCCCn1cc[n+](C)c1 (tested in a mixture with another compound) | inactive |  | inactive | inactive | inactive | inactive |  |  | inactive | inactive | inactive |  | inactive |  |  | inactive |  |
| [Cl-].[Cl-].[Cl-].[Yb+3] | inactive | inactive | inactive |  | inactive | inactive |  |  | inactive | inactive | inactive |  |  |  |  | inactive |  |
| [F][Sn]([c]1ccccc1)([c]1ccccc1)[c]1ccccc1 | 10900 nM (active) |  | 1370 nM (active) | 1540 nM (active) | 1380 nM (active) | 1230 nM (active) | 3380 nM (active) | 4360 nM (active) | 86.3 nM (active) | 193 nM (active) | 43.3 nM (active) | 61.1 nM (active) | 1220 nM (active) | 77 nM (active) |  |  | inactive |
| CC(O)C(=O)[O][Hg][c]1ccccc1 (stereo unspecified) | 12200 nM (active) |  | 4860 nM (active) | 4860 nM (active) | 9770 nM (active) | 17400 nM (active) |  |  | 1930 nM (active) | inactive | 1090 nM (active) | inactive | 4860 nM (active) | inactive |  |  | inactive |
| COc1ccc2[nH]cc(CCN(C(C)C)C(C)C)c2c1 | inactive |  | inactive |  | inactive | inactive |  |  |  | inactive | inactive | inactive | inactive | inactive |  | inactive |  |
| CC[C@H](C)[C@H]1O[C@]2(C=C[C@@H]1C)C[C@@H]1C[C@@H](C/C=C(\C)[C@@H](O[C@H]3C[C@H](OC)[C@@H](O[C@H]4C[C@H](OC)[C@@H](NC)[C@H](C)O4)[C@H](C)O3)[C@@H](C)/C=C/C=C3\CO[C@@H]4[C@H](O)C(C)=C[C@@H](C(=O)O1)[C@]34O)O2 | 27300 nM (active) |  | 24300 nM (active) | 13700 nM (active) | 17400 nM (active) | 15500 nM (active) |  |  |  | 17200 nM (active) | 6110 nM (active) | 6110 nM (active) | 15400 nM (active) |  |  |  | inactive |
| O=S1OCC2C(CO1)C1(Cl)C(Cl)=C(Cl)C2(Cl)C1(Cl)Cl (stereo unspecified) | inactive |  | 61100 nM (active) | 68700 nM (active) | inactive | inactive |  |  |  |  | 61.2 µM (active) and 68.5 µM (active) | inactive |  | 24.4 µM (active) and inactive |  | inactive | inactive |
| O=c1[nH]c(Cl)c(Cl)cc1Cl | inactive | inactive |  |  | inactive | inactive |  | inactive | inactive | inactive | inactive | inactive | inactive |  |  |  | inactive |
